Among the test systems are NCI-H23 lung; NCI-H226 lung; NCI-H322M lung; HOP-62 NSCLC; NCI-H460 lung; HOP-92 NSCLC; NCI-H522 lung; A549/ATCC NSCLC; 786-0 renal; COLO 205 colon; DU-145 prostate; K-562 leukemia; MALME-3M melanoma; MDA-MB-231 breast; RXF 393 renal; SF-268 CNS; SF-295 CNS; SF-539 CNS; UACC-257 melanoma; M14 melanoma.
Common to all, as to assay: NCI-60 one-dose screen, 48 h (100 = growth as untreated, 0 = no growth, -100 = all killed)
Holding throughout (conditions): 10 µM unless noted

Molecules are shown by their SMILES. About 83,000 compounds went through this panel and 20% of them were active in at least one assay; those are over-represented in the sample as a whole.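 Each cell line was grown in a 96-well plate and treated with one concentration of compound for 48 hours. Values below 10 were considered active.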 A number with no mark means an inactive call. Active and inactive are the calls of the source.

As for `C[N+]1=C(/C=C/c2ccc(O)c3ncccc23)C(C)(C)c2ccccc21`, the growth in the assay on NCI-H23 lung is 80.1%; in the assay with NCI-H226 lung it was 15%; in the assay on NCI-H322M lung, 97.4%; with HOP-62 NSCLC it was 30%; in the assay on NCI-H460 lung, 32.8%; with HOP-92 NSCLC it was 87.1%. Further, the growth is 51.9% with NCI-H522 lung; 17.9% in the assay with A549/ATCC NSCLC; 66.7% with 786-0 renal; 35.7% with COLO 205 colon; 85.2% with DU-145 prostate; 16.5% in the assay with K-562 leukemia. Moreover, the growth with MALME-3M melanoma was 115%; in the assay on MDA-MB-231 breast, 64.6%; with RXF 393 renal, 32.5%; in the assay on SF-268 CNS, 81.8%; with SF-295 CNS, 72.9%; in the assay on SF-539 CNS it was 25.9%. Further, the growth in the assay with UACC-257 melanoma was 85.3%; with M14 melanoma, 67.5%.

For the molecule `CCN(CC)c1ccc(C2=NN(C(C)=O)C(c3cc(OC)c(OC)c(OC)c3)C2)cc1` (stereo not given), the growth with NCI-H23 lung was 23.5%; in the assay with NCI-H226 lung, 9.31% (active); in the assay with NCI-H322M lung, -3.75% (active); with HOP-62 NSCLC it was 40.7%; with NCI-H460 lung, 13.4%; with HOP-92 NSCLC, 20.6%. In addition, the growth was -46.3% (active) with NCI-H522 lung; 17.1% in the assay with A549/ATCC NSCLC; 24% in the assay on 786-0 renal; -4.4% (active) in the assay with COLO 205 colon; -39.4% (active) with DU-145 prostate; -4.46% (active) with K-562 leukemia. The growth in the assay on MALME-3M melanoma is 21.7%; in the assay on MDA-MB-231 breast, 3.7% (active); in the assay on RXF 393 renal it was -44% (active); with SF-268 CNS it was 18.8%; in the assay on SF-295 CNS it was 7.69% (active); in the assay with SF-539 CNS, 2.39% (active). The growth with UACC-257 melanoma is 55.9%; in the assay on M14 melanoma, -28.8% (active).

As for `CC1CN(C2CCCCC2)C(=S)N(c2ccccc2)C1=O` (stereo not given), the growth is 100% in the assay with NCI-H23 lung; 115% in the assay on NCI-H226 lung; 107% in the assay with NCI-H322M lung; 93.7% in the assay with HOP-62 NSCLC; 107% in the assay with NCI-H460 lung; 92.8% with HOP-92 NSCLC. In addition, the growth is 116% with NCI-H522 lung; 102% in the assay with A549/ATCC NSCLC; 92.2% with 786-0 renal; 127% in the assay on COLO 205 colon; 115% with DU-145 prostate; 117% with K-562 leukemia. Further, the growth with MALME-3M melanoma is 119%; in the assay with MDA-MB-231 breast, 115%; in the assay on RXF 393 renal, 123%; with SF-268 CNS, 102%; in the assay with SF-295 CNS, 103%; with SF-539 CNS, 103%. For the same molecule, the growth in the assay on UACC-257 melanoma was 109%; in the assay with M14 melanoma, 108%.

On to `COc1ccc(-c2cc(-c3ccc(Cl)cc3)c(C#N)c(=O)n2CCCCCC(=O)Nc2ccccc2N)cc1`, for which the growth was 63.1% in the assay with NCI-H23 lung; 72.9% with NCI-H226 lung; 61.4% in the assay with NCI-H322M lung; 41.8% with HOP-62 NSCLC; 26.7% in the assay with NCI-H460 lung; 13% in the assay with HOP-92 NSCLC. Besides, the growth in the assay on NCI-H522 lung is 33.7%; with A549/ATCC NSCLC, 35.7%; in the assay on 786-0 renal, 41.5%; in the assay with COLO 205 colon, 10.1%; in the assay on DU-145 prostate, 49.8%; with K-562 leukemia, 15%. Besides, the growth is 39% with MALME-3M melanoma; 55.6% in the assay with MDA-MB-231 breast; 29.8% with RXF 393 renal; 75.9% with SF-268 CNS; -19.5% (active) in the assay on SF-295 CNS; 60% with SF-539 CNS. The growth in the assay with UACC-257 melanoma is 23.4%; in the assay on M14 melanoma, -10.9% (active).

`COc1cccc(Oc2ccccc2NC(=O)CNC(=O)c2cccc3ccccc23)c1`: the growth in the assay with NCI-H23 lung was 31.6% [5 µM]; in the assay on NCI-H226 lung, 53.7% [5 µM]; in the assay on NCI-H322M lung, 32.6% [5 µM]; with HOP-62 NSCLC it was 35.3% [5 µM]; in the assay on NCI-H460 lung, 6.08% [5 µM] (active); in the assay with HOP-92 NSCLC it was 31.6% [5 µM]. Also, the growth was -10.3% [5 µM] (active) in the assay on NCI-H522 lung; 26.8% [5 µM] with A549/ATCC NSCLC; 28.4% [5 µM] in the assay on 786-0 renal; -13.5% [5 µM] (active) in the assay on COLO 205 colon; 5.14% [5 µM] (active) in the assay on DU-145 prostate; 11.8% [5 µM] in the assay on K-562 leukemia. In addition, the growth in the assay on MALME-3M melanoma is 51.3% [5 µM]; in the assay with MDA-MB-231 breast, 7.29% [5 µM] (active); in the assay on RXF 393 renal, 52.4% [5 µM]; in the assay on SF-268 CNS, 34.6% [5 µM]; with SF-295 CNS, 14.6% [5 µM]; in the assay with SF-539 CNS, -7.85% [5 µM] (active). For the same molecule, the growth in the assay on UACC-257 melanoma is 83.6% [5 µM]; in the assay on M14 melanoma, -6.36% [5 µM] (active).

In the case of `COc1ccc(CNC(=O)[C@H](O)[C@@H](N)Cc2ccccc2)cc1`, the growth in the assay with NCI-H23 lung is 99.9%; with NCI-H226 lung, 98.8%; with NCI-H322M lung, 105%; with HOP-62 NSCLC it was 119%; in the assay on NCI-H460 lung, 106%; in the assay with HOP-92 NSCLC, 72.8%. For the same molecule, the growth with NCI-H522 lung is 95.6%; in the assay on A549/ATCC NSCLC, 108%; in the assay with 786-0 renal, 97.9%; with COLO 205 colon, 114%; in the assay with DU-145 prostate it was 113%; in the assay with K-562 leukemia, 98.4%. Further, the growth in the assay on MALME-3M melanoma is 108%; in the assay with MDA-MB-231 breast, 100%; in the assay with RXF 393 renal, 107%; with SF-268 CNS it was 92.7%; with SF-295 CNS it was 97.9%; in the assay on SF-539 CNS, 97.2%. For the same molecule, the growth in the assay on UACC-257 melanoma is 108%; in the assay on M14 melanoma, 105%.

On to `O=C(/C=C/c1cccc2ccccc12)c1ccc(NC(=O)c2ccccc2CN2C(=O)c3ccccc3C2=O)cc1`, for which the growth in the assay with NCI-H23 lung is 67.3%; in the assay with NCI-H226 lung, 93.4%; with NCI-H322M lung, 79.7%; in the assay on HOP-62 NSCLC, 94.2%; with NCI-H460 lung it was 79.9%; in the assay with HOP-92 NSCLC, 80.2%. In addition, the growth in the assay with NCI-H522 lung is 68.4%; in the assay on A549/ATCC NSCLC, 78.6%; in the assay with 786-0 renal it was 97%; in the assay with COLO 205 colon, 101%; in the assay on DU-145 prostate it was 42.7%; in the assay with K-562 leukemia, 20.2%. The growth with MALME-3M melanoma is 79.6%; in the assay with MDA-MB-231 breast, 58.4%; in the assay on RXF 393 renal, 91.5%; with SF-268 CNS, 75.4%; with SF-295 CNS, 96.4%; with SF-539 CNS, 90.2%. The growth in the assay with UACC-257 melanoma is 88%; in the assay on M14 melanoma it was 72.8%.

In the case of `CC1=C([Se]CC(OC(=O)[C@@H](CSSC(C)(C)C)NC(=O)OC(C)(C)C)C(=O)NC(C)(C)C)C(=O)c2ccccc2C1=O` (stereo not given in full), the growth in the assay with NCI-H23 lung is -63.7% (active); in the assay with NCI-H226 lung, -56.8% (active); in the assay on NCI-H322M lung it was -73.6% (active); in the assay with HOP-62 NSCLC, -51% (active); in the assay on NCI-H460 lung, -52.1% (active); in the assay with HOP-92 NSCLC it was -72.2% (active). For the same molecule, the growth in the assay with NCI-H522 lung is 7.01% (active); with A549/ATCC NSCLC, 1.99% (active); in the assay with 786-0 renal, -93.8% (active); in the assay with COLO 205 colon, -84.7% (active); with DU-145 prostate it was -98.7% (active); in the assay with K-562 leukemia, 31.9%. The growth was -65.8% (active) with MALME-3M melanoma; -42.2% (active) in the assay on MDA-MB-231 breast; -67.3% (active) in the assay with RXF 393 renal; -96.6% (active) in the assay on SF-268 CNS; -42.2% (active) in the assay on SF-295 CNS; -100% (active) in the assay with SF-539 CNS. Moreover, the growth with UACC-257 melanoma was -60% (active); in the assay with M14 melanoma, -84.8% (active).

(Values after PubChem BioAssay (NCI).)
